According to PubChem BioAssay (NCI):
The panel holds about 83,000 compounds, 20% with a hit somewhere; the sample as a whole holds those more often.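 Interpretation: 100, growth as untreated; towards 0, rising growth inhibition; 0, no net growth; 0 to -100, cell death. Compounds scoring below 10 were considered active.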 A number with no mark means an inactive call. Activity calls are given as the source filed them.

What was measured:
Experiment in all cases: NCI-60 one-dose screen, 48 h (100 = growth as untreated, 0 = no growth, -100 = all killed)
Settings in all cases: 10 µM unless noted
SK-MEL-2 melanoma = tested on: SK-MEL-2 melanoma
EKVX NSCLC = tested on: EKVX NSCLC
SN12C renal = tested on: SN12C renal
UO-31 renal = tested on: UO-31 renal
TK-10 renal = tested on: TK-10 renal
A498 renal = tested on: A498 renal
CCRF-CEM leukemia = tested on: CCRF-CEM leukemia
MOLT-4 leukemia = tested on: MOLT-4 leukemia
SR leukemia = tested on: SR leukemia
RPMI-8226 leukemia = tested on: RPMI-8226 leukemia
OVCAR-8 ovarian = tested on: OVCAR-8 ovarian
OVCAR-5 ovarian = tested on: OVCAR-5 ovarian
OVCAR-4 ovarian = tested on: OVCAR-4 ovarian
IGROV1 ovarian = tested on: IGROV1 ovarian
OVCAR-3 ovarian = tested on: OVCAR-3 ovarian
HS 578T breast = tested on: HS 578T breast
NCI/ADR-RES ovarian = tested on: NCI/ADR-RES ovarian
ACHN renal = tested on: ACHN renal
CAKI-1 renal = tested on: CAKI-1 renal
SK-OV-3 ovarian = tested on: SK-OV-3 ovarian

Row | Structure (SMILES) | growth (SK-MEL-2 melanoma) [%] | growth (EKVX NSCLC) [%] | growth (SN12C renal) | growth (UO-31 renal) [%] | growth (TK-10 renal) | growth (A498 renal) | growth (CCRF-CEM leukemia) | growth (MOLT-4 leukemia) | growth (SR leukemia) | growth (RPMI-8226 leukemia) | growth (OVCAR-8 ovarian) [%] | growth (OVCAR-5 ovarian) [%] | growth (OVCAR-4 ovarian) | growth (IGROV1 ovarian) [%] | growth (OVCAR-3 ovarian) | growth (HS 578T breast) [%] | growth (NCI/ADR-RES ovarian) | growth (ACHN renal) | growth (CAKI-1 renal) | growth (SK-OV-3 ovarian)
1 | Cn1cc(-c2csc(-c3cn(CCNC(=O)OC(C)(C)C)c4ccccc34)n2)c2cccnc21 | 88.2 | 67.9 | 87.8% | 42.7 | 122% | 82.4% | 43.4% | 42.3% | 75.6% | 42.1% | 45 | 115 | 49.2% | 64.7 | 86.3% | 82.1 | 56% |  |  | 
2 | Cn1cc(-c2csc(-c3c[nH]c4ccccc34)n2)c2cccnc21 | 38.2 | 42.5 | 46.5% |  | 48% | 13.5% | 20.4% | 44.4% | 27.4% | 21.3% | 39.2 | 54 |  | 42 | -14.9% (active) | 60.5 | 0.975% (active) | 51.8% | 15.7% | 28.9%
3 | COc1cnc2c(c1)C(=O)c1c-2n(CCCNCCN2CCOCC2)c(=O)c2cc([N+](=O)[O-])ccc12 | 19 | 15.8 | 4.54% (active) |  | -0.695% (active) | -86.7% (active) | 2.23% (active) | -1.41% (active) | -0.128% (active) | -14.5% (active) |  | 15.3 | -13.5% (active) | 15.6 | -25.9% (active) | 26.7 | 7.12% (active) | -69.6% (active) | -29.5% (active) | -12.9% (active)
4 | COc1ccc2c(c1)c(-c1nc(-c3c[nH]c4ncccc34)cs1)cn2C | 60.9 | 29.3 | 74.5% |  | 60.3% | 60.1% | 51.7% | 54.5% |  | 44.3% | 80.8 | 55 |  | 59.8 | 103% | 77.2 |  | 53.2% | 55.1% | 63.9%
5 | Cn1c(/C(C#N)=C/c2ccc3ccccc3c2)cc2ccccc21 | 71.7 | 37.4 | 33.5% |  | 106% | 2.85% (active) | 11.8% | 19.9% | 19.5% | 5.55% (active) | 30.3 | 34.4 | 56.5% | 21.2 | -0.996% (active) | 23.8 | -18.4% (active) | 35.4% | 28.5% | 58.8%
